Columns and labels:
[1] = target: T1, Aspartate--tRNA(Asp/Asn) ligase (Mycobacterium tuberculosis (strain ATCC 25618 / H37Rv)) (UniProt P9WFW3); assay: Assay for Asp RNA synthetase-1 from Mycobacterium tuberculosis; format: functional; parameters: scale not given: direction of the effect not stated beside the values; settings: 30 µM; further: in the data most compounds retested in dose-response had high values
T1 sequence (whole entry): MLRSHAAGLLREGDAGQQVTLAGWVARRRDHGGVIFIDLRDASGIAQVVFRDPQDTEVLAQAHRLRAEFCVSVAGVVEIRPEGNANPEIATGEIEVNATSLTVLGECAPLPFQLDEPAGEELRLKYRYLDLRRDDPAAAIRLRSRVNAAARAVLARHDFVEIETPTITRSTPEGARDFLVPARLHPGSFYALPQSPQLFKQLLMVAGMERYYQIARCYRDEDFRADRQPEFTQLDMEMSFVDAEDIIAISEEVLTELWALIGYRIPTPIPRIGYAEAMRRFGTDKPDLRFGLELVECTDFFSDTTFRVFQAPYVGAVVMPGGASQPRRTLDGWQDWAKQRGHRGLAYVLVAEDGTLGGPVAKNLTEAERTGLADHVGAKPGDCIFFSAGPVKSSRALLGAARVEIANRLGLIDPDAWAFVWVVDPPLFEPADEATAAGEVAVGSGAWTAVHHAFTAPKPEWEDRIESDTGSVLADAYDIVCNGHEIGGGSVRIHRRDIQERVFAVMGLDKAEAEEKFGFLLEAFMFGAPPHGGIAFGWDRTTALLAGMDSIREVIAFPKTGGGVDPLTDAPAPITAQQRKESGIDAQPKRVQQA

[2] = target: Shiga toxin 2 (Escherichia coli O157:H7) (UniProt P09385+P09386); assay: E. coli 0.157:H7 Shiga Toxin SOP - stx2 screening assay; format: functional; parameters: scale not given: direction of the effect not stated beside the values; settings: 30 µM

Row | SMILES | Percent Effect [1] [%] | Percent Effect [2] [%]
1 | CC(C)S(=O)(=O)c1nnc(CCNC(=O)OC(C)(C)C)o1 | 2.85 | -59.2
2 | O=c1[nH]c2nc(N3CCSCC3)ncc2c(=O)n1-c1cccc(F)c1 | 13.7 | -14.3
3 | CN(C)CCN(Cc1ccc(Cl)cc1)C(=O)c1cc[nH]n1 | -3.79 | 9.32
4 | CC(C)C(=O)NCCNc1nccc(-c2cc(C(=O)O)ccn2)n1 | 0.977 | -4.31
5 | CN(CC1(O)CCCN(c2ccccn2)C1)C(=O)Cc1ccsc1 (centres undefined) | 1.53 | 13.7
6 | Cn1ccnc1CN1CCN(Cc2noc(-c3ccccc3)n2)CC1 | -2.31 | -6.06
7 | CC(C)c1nccn1C1CCCN(C(=O)c2ccc3c(c2)OCO3)C1 (centres undefined) | -0.317 | 10.5
8 | CCOCC(O)CN1CCN(C(=O)CC(C)C)CC1 (centres undefined) | -2.19 | 18.6
9 | Cc1ccoc1C(=O)N1CCO[C@H]2[C@H](OCCN(C)C)CC[C@@H]21 | -1.25 | -12.2
10 | Cc1ccc(F)c(C(=O)N2CCN(S(C)(=O)=O)[C@@H](C)C2)c1 | -2.79 | -20.5
11 | CCCn1ccc(C(=O)N2CCOC(c3nc(-c4cccs4)no3)C2)n1 (centres undefined) | 0.28 | -0.831
12 | Cc1ncnc2c1CCN(Cc1ccccn1)CC2 | 1.8 | -19.4
13 | CCN1CC2(CCC1=O)CCN(C(=O)c1ccc(Cl)cc1O)CC2 | -1.67 | -16.7
14 | Cn1c(C2CC2)nc2c1CCN(CCS(=O)(=O)c1ccccc1)C2 | -5.83 | 6.27
15 | O=C(NCCNc1cnccn1)N1CCN(Cc2cccnc2)CC1 | -4.35 | -68.8
16 | COc1cccc(NC(=O)N(CCO)Cc2ccsc2)c1 | -1.36 | -14.3
17 | CS(=O)(=O)NCC1CCCN(Cc2ccc(F)c3cccnc23)C1 (centres undefined) | 5.29 | -44.4
